The text below walks through data of PubChem BioAssay AID743093 (The Scripps Research Institute Molecular Screening Center, 2013).

Each structure is given as a SMILES string. Out of some 150,000 compounds screened, about 100 (0.067%) were called active. This is one part of a sample in which actives are shown more often than they occur. Values without a mark were called inactive.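 The calls were made as follows: active = inhibition above the mean plus 3 SD of compounds within the control limits, set per campaign (cut at about 38% in these data); inactive = the rest.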

The nature of the test: reduced ATP in mature Plasmodium gametocytes – ATP luminescence, HTS, primary screen (AID 743093).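 Also: 0% = DMSO wells and 100% = medium only without gametocytes.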 The following applies: P. falciparum stage V gametocytes, 24 h, at 10.9 µM, hits give high values.
As for `COc1ccc(N(CC(=O)Nc2cccc3ccccc23)S(C)(=O)=O)c(OC)c1`, the inhibition (usually the change of the read-out against control, counted positive when it falls) is 7.84%.
Turning to `O=C(CNc1ccc(F)cc1F)NC(=O)NCc1ccco1`, the inhibition is -14.3%.
Under `COc1ccc2ccn(C)c2c1` stands 3.29%; under `O=C(c1ccco1)N1CCN(C(=O)C2c3ccccc3Oc3ccccc32)CC1`, 42.8% (active); under `CC(=O)c1ccc(NC(=O)C(C)N(C)CC(=O)Nc2ccccc2Cl)cc1` (configuration not stated), -5.51%.
Under `O=S(=O)(c1cccc(C(F)(F)F)c1)N1CCN(c2cnccn2)CC1` stands -34.2%.
Take `COc1cc(NC(=O)c2ccc(-c3csc(C)n3)cc2)c(OC)cc1Cl`: the inhibition is -9.66%.
For the compound `O=[N+]([O-])c1ccc(NC(=S)N2CCN(c3ccccn3)CC2)cc1`, the inhibition was 3.29%.
Then `CC(=O)N1CCC(N(C(=O)Nc2ccc(Cl)cc2)C(C)C)CC1`, with -9.52%.
Then `CCCn1c(=O)c(C(=O)Nc2cc(C)ccn2)c(O)c2ccccc21`, with -14.8%; and `CC(=O)NCC(=O)NC1CCCc2c1cnn2-c1ccccc1F` (configuration not stated), with -0.98%.
Regarding `C/C(=C/c1ccccc1)C(=O)N1CCN(c2ccccc2)CC1`, the inhibition was 5.72%.
Regarding `Cc1cc(C)n(-c2ccc3nncn3n2)n1`, the inhibition is 38.2% (active).
With `CCN1N=C(c2ccccc2)CCC1=O`, the inhibition was -22.1%.
Under `COc1cc2c(cc1OC)C(C(=O)Nc1cc(C)c(OC)c(C)c1)CC(=O)N2` (configuration not stated) stands 5.54%; under `CCCc1ccc(OCCNC(=O)c2ccccc2Br)cc1`, 17.8%.
As to `CCNC(=O)CCc1nc(-c2ccc(C)cc2)no1`, the inhibition is -1.21%.
Under `COc1ccc(C(C#N)(CC(=O)O)c2cnccn2)cc1OC` (configuration not stated) stands -25%.
On to `CC(C)CC(CCc1ccccc1)OS(N)(=O)=O` (configuration not stated), for which the inhibition was -58.7%.
With `CN(C(=O)c1cccc(NC(=O)Cc2ccc([N+](=O)[O-])cc2)c1)C1CCC1`, the inhibition was -9.69%.
Then `COc1cc(OC)cc(-c2c(C#Cc3ccsc3)c3cc(-c4ccc(SC)cc4)ccc3n2C)c1`, with 3.56%; and `COC(=O)C1(C)NC(c2ccc(F)cc2)C2C(=O)N(c3ccccc3)C(=O)C21` (configuration not stated), with -19.3%.
Under `CCC(C)CCN1CCN=C1N(C)C` (configuration not stated) stands 4.3%.
For `CN(c1ccc(OCC(=O)NC2=NCCS2)cc1)S(=O)(=O)c1ccc(F)cc1`, the inhibition was -8.94%.
Then `O=C(CN1CCCCCC1)Nc1c(Cl)cc(Cl)cc1Cl`, with -23.1%.
`C/C(=N/NC(=O)CN1CCN(S(=O)(=O)c2ccc(Br)cc2)CC1)c1ccncc1`: the inhibition was -12.4%.
Then `O=C(CN1CCCCCC1)Nc1ccc(Br)cc1[N+](=O)[O-]`, with -7.18%.
